Compound activity: PubChem BioAssay, National Center for Advancing Translational Sciences (NCATS)
Rows were chosen to be rich in hits. Some 21% of all compounds tested hit in one or more screens of this group.
IL-1B inflam inh = qHTS for Inhibitors of Inflammasome Signaling: IL-1-beta AlphaLISA Primary Screen; THP-1 LPS/ATP IL-1B secretion, AlphaLISA, 16 h; stronger effect = lower value; activity change, % at 57.5 µM; 4.7% of 360,000 active; AID 743279, 2014; in the data active means activity change below about -50%; inconclusive means mostly about -30% to -49%; further: on the % scale 0 is the no-effect control and ±100 the full control effect
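THP-1 cells pretreated 1 hr with compounds (up to 57.5 uM final), then stimulated with LPS (250 ng/mL final) plus ATP (1.25 mM final); secreted IL-1B measured by AlphaLISA after 16 hr, decreased signal indicating inhibition.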
ClpP mod = qHTS Assay for Activators of ClpP; purified B. subtilis ClpP, FRET peptide cleavage, 20 min; Potency, µM (top dose mostly 57.5 µM), without a hit: at the highest dose activity change, negative = active; 1.9% of 340,000 active; AID 651965, 2013; active means well fitted falling curve with a large enough effect; inconclusive means small, poorly fitted or top-dose-only effect; inactive means no such curve, though single readings can be large or run the other way; further: potency means the concentration at half of the fitted maximal effect; the source files actives as falling curves though it sought activators and does not explain the sign; nearly all actives have a fitted effect of over 65% in size
Target sequence (P80244 whole entry, looked up): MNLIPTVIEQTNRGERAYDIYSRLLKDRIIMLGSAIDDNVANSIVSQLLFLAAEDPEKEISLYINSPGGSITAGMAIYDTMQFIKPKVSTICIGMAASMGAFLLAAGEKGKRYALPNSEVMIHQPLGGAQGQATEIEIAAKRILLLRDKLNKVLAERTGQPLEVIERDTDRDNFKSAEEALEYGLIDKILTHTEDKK
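Purified B. subtilis ClpP, 10 microg/mL final in Tris/HCl pH8 with KCl, BSA, glycerol and Tween-20, cleaved an Abz/nitrotyrosine-quenched decapeptide. Fluorescence (ex 320, em 430) was read at 0 and 20 min at room temperature. Delta was normalized to 5.8 microM ADEP and DMSO/no-enzyme controls.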
DRD3 agonist = qHTS of D3 Dopamine Receptor Agonist: qHTS. D(3) dopamine receptor (Homo sapiens), P35462. D3R DiscoveRx beta-arrestin cells, luminescence, 90 min. max activation, %. 0.58% of 410,000 active; in the data active means max activation above about 30%; further: 0% is about no effect
Target sequence (P35462 whole entry, looked up): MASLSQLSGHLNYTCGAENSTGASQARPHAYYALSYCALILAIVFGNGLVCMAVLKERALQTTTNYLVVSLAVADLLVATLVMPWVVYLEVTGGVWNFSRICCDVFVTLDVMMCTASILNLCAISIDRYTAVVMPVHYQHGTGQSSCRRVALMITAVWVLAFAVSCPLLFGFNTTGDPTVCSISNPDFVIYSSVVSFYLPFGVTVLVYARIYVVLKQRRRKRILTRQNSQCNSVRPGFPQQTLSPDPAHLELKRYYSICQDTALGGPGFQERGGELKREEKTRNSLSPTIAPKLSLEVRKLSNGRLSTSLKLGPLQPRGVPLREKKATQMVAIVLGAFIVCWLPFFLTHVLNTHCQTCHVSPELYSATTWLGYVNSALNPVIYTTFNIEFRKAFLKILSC
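Agonist mode: compounds and dopamine controls were applied to plated cells for 90 min at 37 degrees C after an overnight attachment at 1500 cells/well. Luminescent read-out followed 30 - 60 minutes at room temperature with DiscoveRx detection reagent.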
DRD3 antagonist = qHTS of D3 Dopamine Receptor Antagonist: qHTS; max response, negative = inhibition, %; AID 652054, 2013; 2.5% of 360,000 active; D3R cells, DiscoveRx beta-arrestin luminescence, antagonist mode; stronger effect = lower value; in the data active means max response below about -50%; inconclusive means no clear call, values can overlap the other calls; further: on the % scale 0 is the no-effect control and ±100 the full control effect
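Cells plated overnight at 1500 cells/well, then exposed to library compounds with dopamine controls for 90 minutes at 37 degrees C. DiscoveRx reagent added for 30–60 minutes at room temperature; luminescence read, quantitative HTS format.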
DT40 TDP1 no CPT = qHTS for Inhibitors of human tyrosyl-DNA phosphodiesterase 1 (TDP1): qHTS in cells in absence of CPT; Potency, µM (highest dose often 46.2 µM), for the others: at the highest dose activity change, negative = growth inhibition, usual class: inhibitors; 15% of 420,000 active; DT40 Tdp1-/- hTDP1 cells, no CPT, ATP luminescence, 48 h; further: potency means the concentration at half of the fitted maximal effect; on the % scale 0 is the no-effect control and ±100 the full control effect; nearly all actives have a fitted effect of over 55% in size
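Chicken DT40 Tdp1-/- cells complemented with human TDP1, screened without camptothecin (DMSO vehicle only), 400 cells/well. Compounds pin-transferred, cells incubated at 37 °C for at least 48 hr. Growth read as ATP-dependent luminescence (CellTiter-Glo, 30 min at RT).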
TDP1 cell CPT = qHTS for Inhibitors of human tyrosyl-DNA phosphodiesterase 1 (TDP1): qHTS in cells in presence of CPT | chicken DT40 Tdp1-/-;hTDP1 cells + 20 nM CPT, ATP luminescence, 48 h | Potency, µM (top dose mostly 46.2 µM), for inactives: at the top dose activity change, negative = growth inhibition, most hits filed as inhibitors | 12% of 420,000 active | AID 686979, 2013; further: potency means the concentration at half of the fitted maximal effect; on the % scale 0 is the no-effect control and ±100 the full control effect; nearly all actives have a fitted effect of over 55% in size
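Cell growth measured by CellTiter-Glo luminescence after a minimum 48 h, 37 C compound exposure with 20 nM CPT in Tdp1-knockout DT40 cells stably expressing hTDP1, seeded 400/well; qHTS titration format.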
Numbers without * were called inactive. Unless noted, the call rests on the fitted dose curve; in most records, active means well fitted inhibition curve with a large enough effect; inconclusive means small, poorly fitted or top-dose-only effect; inactive means flat fitted curve, though single readings scatter.

How did COc1ccc(S(=O)(=O)N2CCN(C(=O)c3ccc(C)o3)CC2)cc1 do in these assays?
IL-1B inflam inh: 11.7; DRD3 agonist: 1.3; DRD3 antagonist: -13.2; DT40 TDP1 no CPT: inconclusive; TDP1 cell CPT: -22.3%

What do the screens show for `CCC(=O)N1CCc2cc(CNS(=O)(=O)c3ccc(C(C)C)cc3)ccc21`?
ClpP mod: 1.4%; DRD3 agonist: 6.7; DT40 TDP1 no CPT: inconclusive; TDP1 cell CPT: inconclusive

What do the screens show for `CN(CCCNC(=O)c1cc2c(=O)[nH]c3ccccc3c2n1C)Cc1ccccc1`?
IL-1B inflam inh: -25.3; ClpP mod: 4.5%; DRD3 agonist: -0.8; DRD3 antagonist: -1.0; DT40 TDP1 no CPT: inconclusive; TDP1 cell CPT: -17.9%

Results for O=C(NC12CC3CC(CC(C3)C1)C2)OCCNC1CCCCC1 ?
IL-1B inflam inh: -20.2; DRD3 agonist: -9.9; DRD3 antagonist: -23.3; DT40 TDP1 no CPT: inconclusive; TDP1 cell CPT: -23.1%

Results for CCOC(=O)C1=c2/c(=C/c3ccncc3)c(N)c(C(=O)OC)n2C(=O)C(c2ccncc2)S1 (centres undefined) ?
IL-1B inflam inh: -17.7; ClpP mod: -3.0%; DRD3 agonist: -6.3; DRD3 antagonist: -20.2; DT40 TDP1 no CPT: inconclusive; TDP1 cell CPT: inconclusive

What do the screens show for `O=C1C=C(c2ccc(Cl)cc2)OC2(CCCC2)O1`?
IL-1B inflam inh: -4.9; ClpP mod: -1.4%; DRD3 agonist: -2.5; DRD3 antagonist: 2.7; DT40 TDP1 no CPT: -0.8%; TDP1 cell CPT: -12.6%

Results for Cc1c(-c2ccc(Cl)cc2)noc1C1CCN(CCc2ccccc2)CC1 ?
DT40 TDP1 no CPT: 14.6µM*; TDP1 cell CPT: inconclusive

What do the screens show for `C[C@@H]1CN([C@H](C)CO)C(=O)CCCn2cc(nn2)CO[C@H]1CN(C)C(=O)Nc1ccc2c(c1)OCCO2`?
IL-1B inflam inh: 31.3; ClpP mod: 1.5%; DRD3 agonist: 3.2; DRD3 antagonist: 17.3; DT40 TDP1 no CPT: -22.9%; TDP1 cell CPT: 10.3%

Results for COc1ccc(/C=N/Nc2nc(N3CCCC3)nc(N3CCCC3)n2)c(OC)c1OC ?
IL-1B inflam inh: 21.2; ClpP mod: -0.6%; DRD3 agonist: 4.0; DRD3 antagonist: 15.2; DT40 TDP1 no CPT: -8.2%; TDP1 cell CPT: -3.1%

How did CC1=CC(C)(C)NC(=S)N1c1ccc(C)c(C)c1 do in these assays?
IL-1B inflam inh: -0.7; ClpP mod: -0.5%; DRD3 agonist: -8.8; DRD3 antagonist: -10.5; DT40 TDP1 no CPT: inconclusive; TDP1 cell CPT: inconclusive

Results for CCC(C)N1CCC2(CC1)N=c1c(c3c4c5c(C)c(O)c3c(O)c1=NC(=O)C(C)=CC=C[C@H](C)[C@H](O)[C@@H](C)[C@@H](O)[C@@H](C)[C@H](OC(C)=O)[C@H](C)[C@@H](OC)C=CO[C@@](C)(O5)C4=O)N2 (some centres undefined) ?
IL-1B inflam inh: inconclusive; ClpP mod: 3.1%; DRD3 agonist: -8.7; DRD3 antagonist: -13.5; DT40 TDP1 no CPT: 18.4µM*; TDP1 cell CPT: 13µM*

Results for O=C(CN1CCCC(O)C1)N1c2ccccc2Sc2ccc(C(F)(F)F)cc21 (centres undefined) ?
IL-1B inflam inh: 2.6; ClpP mod: 3.0%; DRD3 agonist: -0.9; DRD3 antagonist: -20.3; DT40 TDP1 no CPT: -20.3%; TDP1 cell CPT: -10.6%

Results for Cc1onc(-c2ccccc2Cl)c1C(=O)O/N=C(\N)c1cccc([N+](=O)[O-])c1 ?
IL-1B inflam inh: -62.2*; ClpP mod: -0.5%; DRD3 agonist: 1.6; DRD3 antagonist: -9.4; DT40 TDP1 no CPT: 23.1µM*; TDP1 cell CPT: 23.1µM*

How did Nc1c(S(=O)(=O)c2ccccc2)c2nc3ccccc3nc2n1Cc1ccco1 do in these assays?
IL-1B inflam inh: -26.3; ClpP mod: 15.8µM*; DRD3 agonist: -3.4; DRD3 antagonist: -10.6; DT40 TDP1 no CPT: inconclusive; TDP1 cell CPT: 18.4µM*

What do the screens show for `COc1ccc(-c2[nH]c3ccccc3c2SCCNC(=O)c2ccccc2)cc1`?
IL-1B inflam inh: -1.2; ClpP mod: inconclusive; DRD3 agonist: 8.5; DRD3 antagonist: 38.7; DT40 TDP1 no CPT: 9.2µM*; TDP1 cell CPT: 13µM*

What do the screens show for `CC1C(=O)N2CCCc3cc(NC(=O)COc4ccccc4)cc1c32` (centres undefined)?
IL-1B inflam inh: 11.7; ClpP mod: 0.7%; DRD3 agonist: -9.7; DRD3 antagonist: -0.4; DT40 TDP1 no CPT: inconclusive; TDP1 cell CPT: -24.7%

How did CNC(=O)c1cc(C(=O)c2ccc(Cl)cc2)c(Br)[nH]1 do in these assays?
IL-1B inflam inh: 6.4; ClpP mod: -2.4%; DRD3 agonist: -3.2; DRD3 antagonist: -2.2; DT40 TDP1 no CPT: inconclusive; TDP1 cell CPT: inconclusive

Results for CCc1nc2ccc(C(=O)Nc3cccc(OC)c3)cn2c1N(CC)Cc1cccc(Br)c1 ?
IL-1B inflam inh: -56.6*; ClpP mod: -3.5%; DRD3 agonist: -3.7; DRD3 antagonist: 13.2; DT40 TDP1 no CPT: inconclusive; TDP1 cell CPT: 18.4µM*

Results for O=C(O)c1cccc(-n2cnc3cccnc32)c1 ?
ClpP mod: -1.2%; DRD3 agonist: 6.8; DT40 TDP1 no CPT: -11.9%; TDP1 cell CPT: -0.9%

How did O=C(Nc1nnc([C@H]2C[C@H](O)[C@@H](CO)O2)s1)C(c1ccccc1)c1ccccc1 do in these assays?
IL-1B inflam inh: 5.2; ClpP mod: -5.9%; DRD3 agonist: 11.4; DRD3 antagonist: -16.8; DT40 TDP1 no CPT: -9.1%; TDP1 cell CPT: -26.1%

What do the screens show for `C=CCN(C(=O)c1csnn1)C(C(=O)NC1CCCC1)c1c(F)cccc1Cl` (centres undefined)?
IL-1B inflam inh: -12.0; DRD3 agonist: -9.2; DRD3 antagonist: -17.3; DT40 TDP1 no CPT: -13.4%; TDP1 cell CPT: 3.6%

Results for CCOC(=O)C(C)Sc1ccc2nnc(-c3ccc(OCC)cc3)n2n1 (centres undefined) ?
ClpP mod: -5.5%; DT40 TDP1 no CPT: -89.5%; TDP1 cell CPT: 10µM*

How did CSc1ccccc1NC(=O)CN(C)C(=O)COc1cccc2cccnc12 do in these assays?
IL-1B inflam inh: 14.4; ClpP mod: -4.2%; DRD3 agonist: -20.0; DRD3 antagonist: inconclusive; DT40 TDP1 no CPT: 3.26µM*; TDP1 cell CPT: 5.17µM*

Results for C/C(=N\NC(=O)c1ccc(CSc2cccc3cccnc23)cc1)C1CCCCC1 ?
IL-1B inflam inh: -4.4; ClpP mod: 28.2µM*; DRD3 agonist: -2.8; DRD3 antagonist: -7.5; DT40 TDP1 no CPT: -9.7%; TDP1 cell CPT: 12.6%

How did CCOc1ccccc1NC(=O)c1cccc(NC(=O)C2CCCC2)c1 do in these assays?
IL-1B inflam inh: inconclusive; DRD3 agonist: 0.7; DRD3 antagonist: -6.9; DT40 TDP1 no CPT: inconclusive; TDP1 cell CPT: inconclusive
